# Screening data (PubChem)
# Hits are enriched below; roughly 3% of the tested compounds scored in any of these assays.
# m-calpain inh = inhibitors of pig calpain II; actives 0.37% (n = 220,000); inhibition, % at 16 µM; purified calpain II, fluorogenic peptide substrate, 30 min;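 active = inhibition above about 50%, limit read from the data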
# TNF necrop inh = inhibitors of TNF-alpha induced necroptosis in Jurkat FADD-/- cells; Jurkat FADD-/- TNF necroptosis rescue, ATP luminescence, 24 h; 0 = TNF only, 100 = no-TNF cells; activation (protection from cell death), % at 10 µM; actives 0.068% (n = 220,000); AID 463075;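 active = activation, meaning protection from cell death, of at least 50% relative to plate controls; inactive = activation below 50%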;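 note: necroptosis triggered by 40 ng/mL TNF-alpha added together with compound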
# 14-3-3 Bad PPI = disrupts binding of bovine 14-3-3 zeta to phospho-Bad peptide; P63103; TR-FRET 14-3-3zeta/Dy647-pBad peptide displacement, 1 h; inhibition, % at 21.7 µM; actives 0.71% (n = 220,000); AID 781;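 active = inhibition above about 70%, limit read from the data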;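 note: 0% = full 14-3-3 plus peptide FRET controls and 100% = background without 14-3-3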
# Target sequence (P63103 whole entry, looked up): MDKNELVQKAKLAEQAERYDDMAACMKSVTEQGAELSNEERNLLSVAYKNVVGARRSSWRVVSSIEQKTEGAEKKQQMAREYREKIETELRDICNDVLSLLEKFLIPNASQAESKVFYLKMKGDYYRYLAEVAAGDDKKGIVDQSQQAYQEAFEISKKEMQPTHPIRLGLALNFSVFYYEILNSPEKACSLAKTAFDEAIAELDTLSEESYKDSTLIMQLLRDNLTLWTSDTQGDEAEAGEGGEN
# HMGR II inh = blocks class II HMG-CoA reductase of Enterococcus faecalis; inhibition, % at 10 µM; purified E. faecalis HMGR, NADPH absorbance 340 nm kinetic; AID 1066; actives 0.41% (n = 190,000);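 active = inhibition above a set limit, the median over all tested compounds plus 3 SD, cut at about 9.5% in these data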;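 note: enzyme runs in reverse so mevalonate oxidation gives rising NADPH absorbance; 0% = complete reaction with DMSO and 100% = background rate lacking mevalonate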
# zVAD death inh = L929 zVAD cell death inhibition; viability rescue, % at 10 µM; L929 zVAD necroptosis rescue, ATP luminescence, 24 h; with zVAD 60 µM; actives 0.38% (n = 220,000); AID 1377;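 active = activation, scaled between plate controls, above about 75%, limit read from the data; inactive = activation under that limit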;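 note: 0% = zVAD with DMSO and 100% = DMSO alone without zVAD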
# ROMK mod = modulators of human ROMK potassium channel. P48048. Tet-inducible ROMK, thallium flux fluorescence; actives lie on both sides. B-score at 10 µM. actives 2% (n = 130,000). AID 1918;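 active = signal ratio slope over the read window, or its plate-corrected B-score, at least 3 SD from the plate mean, either direction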;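 note: B-score of the F/F0 ratio slope over 7 to 12 s after thallium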
# Starred values were filed as active, the others as inactive; i = inactive; / = no result given; [ ] = dose if it differs, or a comment.
SMILES,m-calpain inh,TNF necrop inh,14-3-3 Bad PPI,HMGR II inh,zVAD death inh,ROMK mod
CC(C)c1ccc(CN2CCC(C(=O)NCc3cccnc3)CC2)cc1,-8,0,74*,-8,-1,0.052
COC(=O)c1cccc(NC(=O)CCCOc2cccc(C)c2)c1,18,1,/,-1,0,-0.91
COc1ccc(OC)c(CNc2ccc([N+](=O)[O-])cc2C)c1,51*,-1,6,-4,0,-1.8
COc1ccc(CC(=O)Nc2nn(C)c3nc4c(C)cccc4cc23)cc1,-2,2,1,/,0,-0.13
N#C/C(=C\Nc1ccc2cn[nH]c2c1)c1nc(-c2ccccc2)cs1,-66,1,86*,-3,14,-0.27
Cc1ccc(-c2cc(C(F)F)n3ncc(C(=O)Nc4ccc(S(=O)(=O)Nc5ccccc5C)cc4)c3n2)cc1,-74,-8,0,10*,1,/
O=C(Nc1nc(-c2ccc3c(c2)OCO3)cs1)C1CC1,0,8,8,-5,76*,/
CC1(C)COC(c2cccc(C3=NC(C)(C)CO3)n2)=N1,4,0,14,-2,2,/
FC(F)(F)c1cc(-c2cccs2)nc(-n2cc(Cl)cn2)n1,-47,1,7,1,0,2.5
O=C(Nc1ccccc1F)Nc1cc(S(=O)(=O)N2CCOCC2)ccc1N1CCCC1,-24,2,-11,0,-1,-0.26
CN1CC(=O)N(CC(=O)NCc2ccc3c(c2)OCO3)C1=O,-8,1,4,-2,0,1.4
Cc1cccc(Nc2ncnc3c2cnn3C)c1,-25,2,0,3,62,0.1
S=C(NCc1cccs1)NCC1CCCO1 (centres undefined),29,0,4,-5,0,0.16
Cc1cccc(NC(=S)NC(=O)CCc2ccccc2)c1,4,-1,77*,-6,0,/
Cn1c(N)c(C(=O)COC(=O)C2(c3ccc(F)cc3)CCCC2)c(=O)n(C)c1=O,76*,0,-8,-1,1,/
CCn1c(=O)c(-[n+]2ccccc2)c(O)c2ccccc21,-4,1,72*,1,2,/
CCC(=O)Nc1ccc(S(=O)(=O)Nc2cccc(C)c2)cc1OC,-13,0,-10,-4,0,-0.29
CCOC(=O)CNc1nc(Cl)c(C#N)s1,7,1,-4,-5,2,-0.077
Cc1ccc(C(=O)NC(C)c2ccc3c(c2)OCO3)s1 (centres undefined),-24,3,-7,13*,1,0.06
CCCC1Cc2c(sc(NC(=S)NC(=O)c3ccccc3)c2C#N)CO1 (centres undefined),53*,1,3,-2,2,/
CCN(CC)C(=O)CSc1nnc(COc2cccc(C)c2)n1C,10,1,-8,2,0,-0.3
Cc1ccc(Nc2ccc(NCc3ccccc3)nn2)cc1C,33,0,18,-2,1,0.19
Cc1ccc([N+](=O)[O-])cc1NC(=O)C[n+]1ccccc1,47,1,-3,13*,1,-0.099
CSc1ccccc1C(=O)NCC(c1ccco1)N1CCCCC1 (centres undefined),-10,0,64,12*,2,-0.93
Cc1ccc(Cl)c(OCCCN(C)Cc2ccccc2)c1,30,4,72*,/,0,/
SMILES,m-calpain inh,TNF necrop inh,14-3-3 Bad PPI,HMGR II inh,zVAD death inh,ROMK mod
COc1cccc(NC(=O)C(NCC2CCCCC2)c2ccccc2)c1 (centres undefined),-8,1,84*[fluorescence artefact?],-4,0,0.063
COCC(C)NC(=O)CSc1nnc(-c2cccc(S(=O)(=O)N3CCCCC3)c2)o1 (centres undefined),12,1,-3,-6,0,0.064
Cc1cccc(N2CCN(C(=O)c3cc4c(=O)n(C)c5ccccc5c4n3C)CC2C)c1 (centres undefined),-61,-10,-13,2,1,/
N#CCCCn1c(=O)oc2ccccc21,-35,1,-4,15*,3,0.45
Cc1ccc(CNCC(=O)Nc2ccc(N3CCOCC3)cc2)cc1,29,3,32,/,1,/
Cc1c(Cl)cccc1-n1c(SCC(=O)NCc2ccccc2Cl)nnc1-c1ccncc1,-10,1,26,0,0,/
Cc1ccccc1C(=NCCCN(C)C)c1ccccc1C,13,3,0,-6,0,-0.85
O=C(O/N=C/c1ccc2c(c1)OCO2)c1ccc([N+](=O)[O-])cc1,70*,-1,-5,-3,1,0.17
O=C(CSc1nnc(SCc2ccccc2Cl)s1)N/N=C/c1c[nH]c2ccccc12,-92,-4,-9,-9,0,/
N#CC1=C(N)NC(SCC(=O)Nc2ccc(Br)cc2)=C(C#N)C12CCCCC2,-22,6,-7,1,1,-2.3
CSc1ccc(N/N=C(/C#N)S(=O)(=O)C(C)(C)C)cc1,13,1,-10,5,0,-3.2*
CSC(=S)N/N=C(\C)c1ccccc1,1,0,-29,-4,-4,10*
Cn1c(N)c(C(=O)COC(=O)C2CCC(C(C)(C)C)CC2)c(=O)n(C)c1=O (centres undefined),110*,0,29,-3,-1,0.39
Cc1cc(C)n(C(=O)COc2ccccc2C)n1,-11,-1,1,13*,-1,-1.3
Cc1ccc(-c2nnc(OCc3cccnc3)c3ccccc23)cc1,42,6,-7,3,4,-1.7
Cn1c(=O)c2c(nc(NCCOc3ccc(C(C)(C)C)cc3)n2C)n(C)c1=O,-15,-15,-6,13*,/,-0.25
c1coc(CN2CCN(C(c3cccs3)c3nnnn3C3CCCC3)CC2)c1 (centres undefined),-1,-1,77*,5,0,/
O=C(COc1nsnc1N1CCOCC1)N/N=C/c1ccccc1O,-94,-4,0,-3,3,-0.4
Fc1ccc(CSc2nc3ccccc3[nH]2)c2ccccc12,59*,0,1,0,0,1.3
CNc1nc(-c2ccccc2)nc(-c2ccc(OC)cc2)c1C#N,-34,0,-3,13*,0,-0.78
O=C(Cc1cccc(C(F)(F)F)c1)NCC(c1ccco1)N1CCCCC1 (centres undefined),-29,1,89*,-3,1,0.012
O=C(CSc1nnc(SCc2ccccc2)s1)N/N=C/c1c[nH]c2ccccc12,-5,-3,94*,1,2,-0.18
O=C(NC(=S)N1CCN(C/C=C/c2ccccc2)CC1)c1ccc(Cl)nc1,-7,4,-4,/,-1,/
CN(C)c1ccc(CNCCC2CCOC(C)(C)C2)cc1 (centres undefined),8,0,92*,-7,0,/
CC1=C(C#N)C(=O)N(C2CCS(=O)(=O)C2)C(=O)/C1=C\c1ccco1 (centres undefined),5,-3,77*,/,0,-2.9*
